Results on 66 compounds are retold here after PubChem BioAssay AID647 (Vanderbilt High Throughput Screening Facility, 2007).

Molecules are shown by their SMILES. Hit rate of the full screen: of about 2,200 compounds, about 1,400 (64%) were called active. The set was probably picked from earlier hits. These entries were drawn from the full list. A number with no mark means an inactive call.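 The calls were made as follows: active = luminescence in either replicate above plate mean of wells with a partly effective reference agonist dose plus 3 SD; inactive = the rest.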

The nature of the experiment: effects on beta-adrenoceptor cAMP reporter signal – cell-based, secondary assay 2, luminescence, counter-screen for D1 allosteric modulator project, confirmation (AID 647).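 Also: isoproterenol raises cAMP through native beta-adrenoceptor Gs so signal bypasses D1; raw luminescence counts from the Envision reader with one value per duplicate well.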 The settings on record: HEK293 D1 CRE-luciferase, isoproterenol EC30 counter-screen; at 10 µM; stronger effect = higher value. (The purpose of a counterscreen is to sort out artefacts and off-target activity.)
For the compound `COc1ccc(S(=O)(=O)N(C)CC(=O)Nc2ccc3c(c2)OCCO3)cc1OC`, the luminescence is 3480 (active).
As for `COc1ncnc2sc3c(c12)CCCC3`, the luminescence is 2970.
As to `COC(=O)c1ccccc1NC(=O)C1CCN(S(=O)(=O)c2cc(OC)ccc2OC)CC1`, the luminescence is 3570 (active).
With `CCOc1cc(-c2noc(CCC(=O)N3CCOCC3)n2)ccc1OC`, the luminescence was 2630.
As to `CCCc1nc(N)nc2c1C(=O)CC(C)(C)C2`, the luminescence was 4320 (active).
In the case of `CCOc1ccc2c(c1)cc(CN(C(=O)CC)C1CCCCC1)c1nnnn12`, the luminescence was 3880 (active).
`CCn1nc(C(=O)OCC(=O)N2c3ccccc3CC2C)c2ccccc2c1=O` (stereo unspecified): the luminescence was 2840.
In the case of `C#CCNc1nc(C(C)C)nc2c1nnn2Cc1ccccc1F`, the luminescence is 3140 (active).
Then `CCOc1ccc(-c2nnn(CC(=O)N3CCN(c4ccc(OC)cc4)CC3)n2)cc1OCC`, with 3110 (active); and `CC1Oc2ccccc2N(Cc2cccnc2)C1=O` (stereo unspecified), with 2840 (active).
For `CC(=O)OC(C)C[N+](C)(C)C` (stereo unspecified), the luminescence was 2500.
Turning to `Cc1cc(C)c2c(n1)nn1c(-n3ccnc3)cc(C)nc21`, the luminescence was 3020 (active).
For `CCCCc1c(O)nc2n(c1=O)CCS2`, the luminescence is 2460.
With `COc1ccc(-c2nnn(Cc3nc(N)nc(N4CCCCC4)n3)n2)cc1` the figure was 3650 (active); with `COc1cc(NC(=O)N2CCOCC2)cc(OC)c1`, 2540.
For `Cc1ccc(S(=O)(=O)c2c(N)n(C)c3nc4ccccc4nc23)cc1`, the luminescence was 3490 (active).
As to `Cc1cc(C(F)(F)F)nn1-c1nc(-c2ccco2)cc(C(F)(F)F)n1`, the luminescence is 3340 (active).
On to `COc1ccc(-c2nnc(SCC(=O)NC3CCCCC3)o2)cc1OC`, for which the luminescence was 3200 (active).
With `COc1ncnc2c1N=C1CC(C)(C)CC(N)=C1S2` the figure was 2960.
For the compound `CCSc1nc(C)nc2c1oc1ccccc12`, the luminescence is 3530 (active).
Turning to `CCSc1ncnc2c(C#N)c3n(c12)CCCCC3`, the luminescence was 6230 (active).
For the compound `c1ccc(-c2nnc3n2NC(c2ccc4c(c2)OCO4)S3)cc1` (stereo unspecified), the luminescence was 3680 (active).
For the compound `COC(=O)C1=C(C)NC2=C(C(=O)c3ccccc32)C1c1ccc(-c2ccc(C(=O)O)cc2)o1` (stereo unspecified), the luminescence was 2560.
With `COc1ccc(CCNC(=O)c2cc3sccc3n2C)cc1OC` the figure was 3110; with `O=S(=O)(c1cccs1)N1CCc2ccccc2C1`, 3530 (active); with `C=CCn1cnc2scc(-c3ccccc3)c2c1=O`, 3500 (active).
As for `N#Cc1nc(Cc2ccccc2)oc1NCCc1ccccc1`, the luminescence was 4280 (active).
Take `CCC(=O)NC(=Nc1nc2ccccc2s1)NC(=O)CC`: the luminescence is 3180.
With `CCCn1c(=O)c2[nH]c(C3CCCC3)nc2n(CCC)c1=O` the figure was 3630 (active); with `COc1ccc(-c2nn3c(-c4ccccc4)nnc3s2)cc1OC`, 8440 (active); with `Cn1c(/C(C#N)=C2/CCCCCN2)nc2ccccc21`, 3990 (active).
Regarding `CC(C)C1C2=C(CC(C)(C)CC2=O)ON1c1ccccc1` (stereo unspecified), the luminescence was 3320.
For the compound `C=CCSc1nc2c(c(=O)[nH]1)C(C(C)C)C(C#N)=C(N)O2` (stereo unspecified), the luminescence was 5180 (active).
`COC(=O)[C@H](C(C)C)n1c(C)c(C(C)=O)c(C(C)=O)c1C`: the luminescence is 2600.
Regarding `CCn1ncc(C2=NOC(C(=O)Nc3ccccc3C(=O)OC)C2)c1C` (stereo unspecified), the luminescence was 5220 (active).
For `COc1ccc(CCNC(=O)CCn2c(=O)oc3ccccc32)cc1OC`, the luminescence is 3400 (active).
Consider `CC1(C)Cc2ccccc2-c2nc(CN3CCOCC3)[nH]c(=O)c21`, for which the luminescence is 3540 (active).
On to `COc1ccc(-c2cc(C(F)(F)F)nc(S(C)(=O)=O)n2)cc1OC`, for which the luminescence was 4780 (active).
Then `N#Cc1c(N)sc2c1CCN(C(=O)OCc1ccccc1)C2`, with 5320 (active); and `COc1ccc(CCNc2ncnc3nc[nH]c23)cc1OC`, with 3430 (active); and `COC(=O)C(C)C1Sc2ccccc2NC1=O` (stereo unspecified), with 3160.
Take `c1ccc2c(NCC3CCCO3)nc(-c3ccncc3)nc2c1` (stereo unspecified): the luminescence is 3220 (active).
Then `CCCCNc1nc2ccccc2nc1NS(=O)(=O)c1cccs1`, with 3780 (active); and `O=C(c1ccco1)N1CCN=C1SCc1cccc(Cl)c1`, with 3200 (active); and `CCCSc1nc2c(c(=O)[nH]c(=O)n2C)n1CCc1ccccc1`, with 6090 (active).
Consider `Cc1ccc(C2CC(c3cccc(C)c3)n3nc(N)nc3N2)cc1` (stereo unspecified), for which the luminescence was 2800.
As for `CCOc1cc(C(=O)N2CCc3cc(OC)c(OC)cc3C2)ccc1OC(F)F`, the luminescence was 11500 (active).
Consider `CC1CCN(c2oc(-c3ccccc3F)nc2C#N)CC1`, for which the luminescence is 3380 (active).
As for `C/C(=C\C(=O)c1ccccc1)Nc1cccc(O)c1`, the luminescence is 2540.
Turning to `CCCS(=O)(=O)N1CCC(C(=O)NCCc2ccc(OC)c(OC)c2)CC1`, the luminescence was 2720.
With `CCCn1c(=NC(C)=O)c(C(=O)OCC)cc2c(=O)n3ccccc3nc21`, the luminescence was 2650.
Turning to `CCOC(=O)/C=c1\s/c(=C\c2ccccc2OC)c(=O)n1CC(=O)N1CCOCC1`, the luminescence was 3580 (active).
For the compound `CCOc1ccccc1C1CC(c2ccccc2)Nc2nc(N)nn21` (stereo unspecified), the luminescence is 3190.
For `CCOc1ccc2[nH]c(=O)c(C(c3nnnn3CCOC)N3CCOCC3)cc2c1` (stereo unspecified), the luminescence was 2250.
For the compound `COc1nc(NCc2ccc(Cl)cc2)nc(OC)n1`, the luminescence was 2930.
Then `Cc1ccc(-c2nn(-c3ccccc3)cc2CN(Cc2ccccc2)C(=O)CCC(=O)O)o1`, with 4080 (active); and `CN1CCN(CC(O)COCc2ccc3c(c2)OCO3)CC1` (stereo unspecified), with 5380; and `CCOC(=O)c1cc(C)sc1NC(=O)C1CCC1`, with 4600 (active).
Then `O=C(NCc1ccco1)c1cnn2c(C(F)(F)F)cc(-c3ccco3)nc12`, with 3240; and `Cc1ccc(C2CC(c3cccc(Br)c3)n3nc(N)nc3N2)cc1` (stereo unspecified), with 3660 (active); and `COc1ccc(NC(=O)C2CCCN(S(=O)(=O)c3cccc4cccnc34)C2)cc1OC` (stereo unspecified), with 3940 (active).
Consider `Cn1c(=O)c2cn(-c3cccc4ccccc34)cc2n(C)c1=O`, for which the luminescence was 3300 (active).
As for `c1coc(-c2nc3nc4ccccc4n3nc2-c2ccco2)c1`, the luminescence is 4380 (active).
In the case of `N#Cc1nc(N)nc(N(c2ccccc2)c2ccccc2)n1`, the luminescence is 2880.
With `CCOC(=O)c1cc2n(c1C)-c1ccccc1C2=O` the figure was 3830 (active).
Take `COc1ccc(-n2c(Cc3cccn3C)nnc2SCC(=O)Nc2cc(C)cc(C)c2)cc1`: the luminescence was 2370.
